Source: PubChem BioAssay AID1851 (National Center for Advancing Translational Sciences (NCATS), 2009)
Several values for one entry are separate records, joined by “and”; a condition that tells them apart may be missing. Identical values can stand only once. The campaign covered roughly 16,000 compounds. About 2,600 (16%) were called active. About 20% were inconclusive and are not listed. The call rests on the fitted dose curve; in most records, active means well fitted curve in the direction sought with a large enough effect; inconclusive means small, poorly fitted or top-dose-only effect, or effect the other way; inactive means no such curve, though single readings can be large or run the other way. The list is a sample of the results. Some structures have more than one record in an assay (separate samples or runs), and their calls can disagree.

biological target: Cytochrome P450 2D6 (Homo sapiens) (UniProt P10635); assay: Cytochrome panel assay with activity outcomes; conditions: recombinant CYP, pro-luciferin dealkylation, luminescence, p450-cyp2d6; series mostly up to 57.1 µM
On the % scale 0 is the no-effect control and ±100 the full control effect.

Chain of Cytochrome P450 2D6 (Homo sapiens) (P10635 whole entry, looked up): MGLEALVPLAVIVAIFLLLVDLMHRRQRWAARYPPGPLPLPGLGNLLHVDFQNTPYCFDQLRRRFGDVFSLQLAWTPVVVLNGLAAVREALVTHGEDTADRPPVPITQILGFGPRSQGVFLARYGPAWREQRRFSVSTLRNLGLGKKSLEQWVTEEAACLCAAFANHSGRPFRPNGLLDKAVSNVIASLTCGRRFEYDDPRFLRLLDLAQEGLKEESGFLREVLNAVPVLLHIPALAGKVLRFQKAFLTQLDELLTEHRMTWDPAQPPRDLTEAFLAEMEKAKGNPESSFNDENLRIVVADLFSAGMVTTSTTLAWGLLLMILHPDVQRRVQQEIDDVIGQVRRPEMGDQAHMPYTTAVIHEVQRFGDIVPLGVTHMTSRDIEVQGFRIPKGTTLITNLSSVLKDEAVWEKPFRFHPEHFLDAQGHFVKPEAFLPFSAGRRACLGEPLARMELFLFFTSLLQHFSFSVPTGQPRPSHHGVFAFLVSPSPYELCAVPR

Row | SMILES | AC50 | activity, negative = inhibition
1 | CC1(C)S[C@@H]2[C@H](NC(=O)[C@@H](N)c3ccccc3)C(=O)N2[C@H]1C(=O)O[C@H]1OC(=O)c2ccccc21 | – | 0.075% [at 25.6 µM] (inactive)
2 | O=C(CS(=O)c1cccc(C(F)(F)F)c1)Nc1ccccc1Cl (stereo not given) | inactive | –
3 | O=C(NCCCn1ccnc1)c1ccc(Br)c(S(=O)(=O)N2CCOCC2)c1 | 0.316 µM (active) | –
4 | COC(=O)c1cc(OC)c(OC)cc1NC(=O)CSc1ccc(C)cc1 | inactive | –
5 | CCn1c(COc2ccccc2)nnc1SCC(=O)Nc1cc(OC)ccc1OC | inactive | –
6 | Cc1ccc(CNC(=O)C2CC(c3ccccc3[N+](=O)[O-])=NO2)cc1 (stereo not given) | inactive | –
7 | O=C(/C=C/c1ccccc1Cl)NCCN1CCOCC1 | inactive | –
8 | COc1ccc(O[C@H]2C=C[C@@H](c3ccccc3)O[C@@H]2CON=C(C)C)cc1 | – | -3.07% [at 11.4 µM] (inactive)
9 | CN(C)S(=O)(=O)Nc1ccccn1 | – | -5.07% [at 11.4 µM] (inactive)
10 | CN=C(NC#N)Nc1ccc(C2=NNC(=O)C[C@@H]2C)cc1 | inactive | –
11 | CN(C)CC[C@@H](c1ccccc1)c1ccccn1 | inactive | –
12 | Cc1cc2ccccc2n1CCNC(=O)C1CCCC1 | 12.6 µM (active) | –
13 | CC(=O)c1ccc(S(=O)(=O)NC(=O)NC2CCCCC2)cc1 | – | -0.444% [at 25.6 µM] (inactive)
14 | S=C(NCc1ccccn1)Nc1cccc(Cl)c1 | inactive | –
15 | O=c1cnc2cnc(N3CCOCC3)nc2n1Cc1ccc(F)cc1 | inactive | –
16 | Cc1ccc(C(=O)O/N=C/c2c(Cl)n(C)c3ccccc23)cc1 | inactive | –
17 | COc1ccc(CNc2cc(-c3ccccc3CN(C)C)ncn2)c(OC)c1 | 12.6 µM (active) | –
18 | COc1ccc2c(c1)c(CC(=O)OCC(=O)O)c(C)n2C(=O)c1ccc(Cl)cc1 | inactive | –
19 | C1CCC(N=C(NC23CC4CC(CC(C4)C2)C3)N2CCOCC2)CC1 | 0.631 µM (active) | –
20 | Cc1ccc(NC(=S)NC2CCCC2)cc1 | inactive | –
21 | O=S(=O)(c1ccc(F)cc1)N1CC2CCCN2c2ccc(C(F)(F)F)cc21 (stereo not given) | inactive | –
22 | CC(C)(C)c1ccc(COC(=O)CNC(=O)CNC(=O)Cc2ccccc2)cc1 | inactive | –
23 | CC1(C)N=C(N)N=C(N)N1c1cccc(CSc2ccccc2)c1 | 0.251 µM (active) | –
24 | CC1=NS(=O)(=O)c2cc(Cl)ccc2N1 | inactive and 7.94 µM (active) | –
25 | CCN(CC)CCOc1ccc(/C(=C(\Cl)c2ccccc2)c2ccccc2)cc1 | 5.01 µM (active) | –

Row | SMILES | AC50 | activity, negative = inhibition
26 | COc1ccc2[nH]cc(CCNc3ncnc4ccc(-c5ccccc5CN(C)C)cc34)c2c1 | 10 µM (active) | –
27 | COc1ccccc1OC[C@H](O)COC(N)=O | inactive | –
28 | O=C(Nc1ccccc1)N1CCC2(CC1)CCN(C(=O)c1csnn1)CC2 | inactive | –
29 | COc1cc2c3cc1Oc1cc(ccc1O)C[C@@H]1c4c(cc(OC)c(O)c4Oc4ccc(cc4)C[C@H]3[N+](C)(C)CC2)CC[N+]1(C)C | – | 8.34% [at 11.4 µM] (inactive)
30 | Cc1ccc(Cn2cccc(NC(=O)NCc3ccccc3)c2=O)cc1 | inactive | –
31 | N#C/C(=C\c1ccc(Cl)cc1)c1nc2ncccc2[nH]1 | 12.6 µM (active) | –
32 | CCCCSc1nnc(-c2cc3c(C(F)(F)F)nn(C)c3s2)n1C | inactive | –
33 | COc1ccc(CNc2ncnc3ccc(-c4ccccc4CN(C)C)cc23)c(OC)c1 | 1.26 µM (active) | –
34 | COc1cc2c(cc1OC)C(c1ccc(N)cc1)=NNC(=O)C2 | inactive | –
35 | COc1cccc(-c2cncnc2NCCN2CCOCC2)c1 | 10 µM (active) | –
36 | Oc1c(Br)cc(Br)cc1CN(Cc1cc(Br)cc(Br)c1O)C1CCCCC1 | 0.251 µM (active) | –
37 | CC1=C(C(=O)Nc2ccccc2)C(c2ccco2)NC(=S)N1 (stereo not given) | inactive | –
38 | Cc1ncsc1C(=O)N1N=C2/C(=C/c3ccccc3)CCCC2C1c1ccccc1 (stereo not given) | inactive | –
39 | Cc1ccc(C(=O)NNC(=O)C2CCCN(c3ncccn3)C2)cc1 (stereo not given) | inactive | –
40 | COC(=O)COc1cccc(NC(=O)c2ccc(C)cc2)c1 | inactive | –
41 | CCCc1nc2sc3ccccc3c(=O)c2c(=O)n1CCOC | inactive | –
42 | O=C(Nc1ccccc1)/C(=C\c1ccncc1)NC(=O)c1ccccc1 | inactive | –
43 | Nc1cc(=O)[nH]c(N)n1 | inactive | –
44 | O=C(NC1CCCc2ccccc21)c1ccc(=O)[nH]c1 (stereo not given) | 28.2 µM (active) | –
45 | CCOC(=O)c1c(C)c(C(=O)N2CCCCCC2)c(C)n1C | 11.2 µM (active) | –
46 | COc1cccc(/C(O)=C2/C(=O)C(=O)N(c3ccccn3)C2c2ccc(OC)c(OC)c2)c1 (stereo not given) | inactive | –
47 | O=c1cc(CSc2nnc(-c3cccnc3)n2-c2ccccc2F)nc2sccn12 | inactive | –
48 | NS(=O)(=O)c1nc(S(=O)(=O)O)c2[nH]cnc2n1 | – | 10.8% [at 11.4 µM] (inactive)
49 | C[N+](C)([O-])CCC=C1c2ccccc2CCc2ccccc21 | – | -5.43% [at 11.4 µM] (inactive)
50 | Cc1sc2nc(SCC(=O)C(C)(C)C)n(Cc3ccco3)c(=O)c2c1C | inactive | –

Row | SMILES | AC50 | activity, negative = inhibition
51 | CCOC(=O)c1cc2c(C)n(-c3ccc(C)cc3)c(C)c2ccc1=O | inactive | –
52 | COc1cccc(Nc2ncc3nc(-c4ccc(F)cc4)c(=O)n(C)c3n2)c1 | inactive | –
53 | Cc1ccc(C(=O)N/N=C/c2sc(=O)n(Cc3cccc(C(=O)O)c3)c2Cl)cc1 | inactive | –
54 | Cc1cc(C)c(NC(=O)C[C@H](CC(=O)O)c2cccc3ccccc23)c(C(=O)N2CCC3(CCCC3)CC2)c1 | inactive | –
55 | CCOC(=O)c1cnc(-n2nc(C)cc2C)nc1NCCO | inactive | –
56 | CCOC(=O)C(=CNc1ncccc1C)C(=O)OCC | 8.91 µM (active) | –
57 | Cc1ccccc1C(=O)Oc1ccc(Br)cc1C(=S)N1CCCC1 | inactive | –
58 | CN(C)C(=O)CSC1c2ccccc2C(=O)N1c1ccccc1 (stereo not given) | inactive | –
59 | O=C(Nc1cc(-c2nc3ccccc3s2)ccc1Cl)c1ccc2c(c1)OCO2 | inactive | –
60 | CC(C)CN1CCCC2(CCN(C(=O)c3cccn3C)CC2)C1 | inactive | –
61 | N=C(N)c1ccccc1 | inactive | –
62 | Cc1ccccc1OC1C(=O)N(Cc2ccc3c(c2)OCO3)C1c1sccc1C (stereo not given) | 8.91 µM (active) | –
63 | N#C/C(=C/c1cccc(C(F)(F)F)c1)c1nc(CCN2C(=O)c3ccccc3C2=O)cs1 | inactive | –
64 | Nc1nc(N)[n+]([O-])c(N)c1NCO | – | -8.44% [at 11.4 µM] (inactive)
65 | O=C(NNC(=O)c1ccccc1)C(=O)N1CCCCC1 | inactive | –
66 | CN1C(=O)CC[C@@H]1c1cccnc1 | inactive | –
67 | COc1ncc2nc(-c3cccs3)c(=O)n(CCc3ccccc3)c2n1 | inactive | –
68 | C[C@H](NC(=O)/C(C#N)=C/c1ccc(O)c(O)c1)c1ccccc1 | inactive | –
69 | COc1ccc(CNc2ccnc(-c3cccnc3)n2)c(OC)c1 | 10 µM (active) | –
70 | CC(C)C12CN3CC(C(C)C)(CN(C1)C3c1ccco1)C2=O (stereo not given) | inactive | –
71 | CCCCOC(=S)NC(=O)c1sc2ccccc2c1Cl | inactive | –
72 | CC(=O)c1cc(C)ccc1OC(=O)CCN1C(=O)C2C3c4ccccc4C(c4ccccc43)C2C1=O (stereo not given) | inactive | –
73 | N#Cc1cccc(-c2nc(NCCN3CCOCC3)c3ccccc3n2)c1 | 7.94 µM (active) | –
74 | COc1ccc(Cn2c(SCc3ccccc3C)nc3cc(OC)c(OC)cc3c2=N)cc1 | 1.26 µM (active) | –
75 | COc1ccc(NC(=S)Nc2ncccc2C)c(OC)c1 | inactive | –

Row | SMILES | AC50 | activity, negative = inhibition
76 | CC(=O)N(CC(O)CN(C(C)=O)c1c(I)c(C(=O)NC[C@@H](O)CO)c(I)c(C(=O)NC[C@@H](O)CO)c1I)c1c(I)c(C(=O)NC[C@@H](O)CO)c(I)c(C(=O)NC[C@@H](O)CO)c1I | inactive | –
77 | CCC1(c2ccccc2)C(=O)NCNC1=O | inactive | –
78 | Cc1cnn(-c2cc(N/N=C/c3ccccc3F)ncn2)c1 | inactive | –
79 | O=C(O)c1cc2ccccc2c(Cc2cc3ccccc3c(C(=O)O)c2O)c1O (tested in a mixture with another compound) | inactive | –
80 | Cn1c2ccccc2c2cc(C(=O)N3CCOCC3)sc21 | inactive | –
81 | O=Nc1ccc(NOC(=O)c2ccc(Br)cc2)cc1 | inactive | –
82 | CCOC(=O)N1CCN(C(=O)c2ccc3nc(SCc4ccc(F)cc4)n(C)c3c2)CC1 | inactive | –
83 | CC(C)Cn1c(=O)n(C)c(=O)c2[nH]cnc21 | inactive | –
84 | O=C(O)c1ccccc1C(=O)Nc1ccc(S(=O)(=O)Nc2nccs2)cc1 | – | 6.16% [at 25.6 µM] (inactive)
85 | O=C1C[C@H]2C(=O)[C@@H]1[C@@H](C(=O)O)[C@H]2C(=O)O | – | 11.5% [at 11.4 µM] (inactive)
86 | FC(F)(F)c1nc(-c2ccncc2)ncc1-c1nnnn1-c1ccccc1 | inactive | –
87 | CCN1C(=O)[C@H]2[C@H]3[C@H](O)[C@H](O)C/C(=N/OCC(C)C)[C@H]3CC[C@@H]2C1=O | – | -6.52% [at 11.4 µM] (inactive)
88 | CC(=O)Oc1ccc(C(c2ccc(OC(C)=O)cc2)c2ccccn2)cc1 | inactive | –
89 | O=C(O)c1ccccc1N[C@H](c1ccccc1)c1ccc2cccnc2c1O | – | -6.89% [at 11.4 µM] (inactive)
90 | COc1ccc(C(=O)Nc2scc(-c3ccc(Cl)cc3Cl)c2C(N)=O)cc1 | inactive | –
91 | COc1ccc([C@@H]2Sc3ccccc3N(CCN(C)C)C(=O)[C@@H]2OC(C)=O)cc1 | inactive | –
92 | CC(=O)C=NCC(=O)O | – | -2.95% [at 11.4 µM] (inactive)
93 | Cc1cccc(CNc2ncnc3ccc(-c4cccnc4)cc23)c1 | 12.6 µM (active) | –
94 | CC(C)C(=O)N[C@H]1CCCN1C(=O)/C=C\c1ccccc1 | – | -5.27% [at 11.4 µM] (inactive)
95 | COc1cc(CN2CCN(C(=O)CC(C)C)CC2)cc(OC)c1OC | inactive | –
96 | CCCC(=O)Nc1nc(C(=O)OCC)cs1 | inactive | –
97 | O=c1[nH]c(=O)n([C@@H]2C[C@H](O)[C@H](CO)O2)cc1C(F)(F)F | – | 10.1% [at 25.6 µM] (inactive)
98 | Clc1ccc2c(NCCNC3CCCCC3)ccnc2c1 | 3.16 µM (active) | –
99 | CCn1c(=O)[nH]c2ccccc21 | inactive | –
100 | Cc1cccc(NC(=O)c2cc(=O)c3ccccc3o2)n1 | inactive | –
